Measurements as given in PubChem BioAssay (Tox21).
Inconclusive results are not listed. The source made the active and inactive calls. Calls follow the shape of the full dose curve.

How the values were obtained:
[1] = biological target: Acetylcholinesterase (Homo sapiens) (UniProt P22303); test: Acetylcholinesterase (AChE) small molecule antagonists: colormetric cell-based qHTS assay (AID 1347395); also: nearly all actives have a fitted effect of over 30% in size
Outline: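 In this cell-based qHTS, attached SH-SY5Y cells were treated with test chemicals for 30 min, after which acetylthiocholine hydrolysis was followed by DTNB colour development over 90 min at 37 C.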

[2] = biological target: Acetylcholinesterase (Homo sapiens) (UniProt P22303); test: Acetylcholinesterase (AChE) small molecule antagonists: enzyme-based qHTS assay (AID 1347397); conditions: Potency: AChE enzyme activity inhibition; outcome: AChE enzyme activity inhibition; also: nearly all actives have a fitted effect of over 55% in size
Outline: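 Recombinant human AChE (50 mU/mL) preincubated with compound 30 min at room temperature; acetylthiocholine plus DTNB then added, and thiocholine formation read colorimetrically after 10 min at room temperature. DMSO served as vehicle control.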

[3] = biological target: Acetylcholinesterase (Homo sapiens) (UniProt P22303); test: Acetylcholinesterase (AChE) small molecule antagonists: fluorescence cell-based qHTS assay (AID 1347398); conditions: Potency: AChE activity; outcome: AChE activity; also: nearly all actives have a fitted effect of over 50% in size
Outline: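 SH-SY5Y cells (2000/well), attached overnight, incubated with compound 30 min at 37 C. Acetylthiocholine plus Thiolite Green then added for 40 min at room temperature. Thiocholine fluorescence (Ex/Em 490/520 nm) reports cellular AChE activity.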

[4] = biological target: Acetylcholinesterase (Homo sapiens) (UniProt P22303); test: Acetylcholinesterase (AChE) small molecule antagonists: enzyme-based qHTS assay with human liver microsomes (AID 1347399); conditions: Potency: qHTS inhibition; outcome: qHTS inhibition; also: nearly all actives have a fitted effect of over 60% in size
Outline: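 Recombinant human AChE (50 mU/mL in the enzyme mix) and human liver microsomes (0.25 mg/mL final) were preincubated with compound and NADPH (0.25 mg/mL final) for 30 min at 37 C. Acetylthiocholine/DTNB was then added; thiocholine was read colorimetrically after 10 min at room temperature.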

Measured: Potency

Sequence of Acetylcholinesterase (Homo sapiens) (P22303 whole entry, looked up): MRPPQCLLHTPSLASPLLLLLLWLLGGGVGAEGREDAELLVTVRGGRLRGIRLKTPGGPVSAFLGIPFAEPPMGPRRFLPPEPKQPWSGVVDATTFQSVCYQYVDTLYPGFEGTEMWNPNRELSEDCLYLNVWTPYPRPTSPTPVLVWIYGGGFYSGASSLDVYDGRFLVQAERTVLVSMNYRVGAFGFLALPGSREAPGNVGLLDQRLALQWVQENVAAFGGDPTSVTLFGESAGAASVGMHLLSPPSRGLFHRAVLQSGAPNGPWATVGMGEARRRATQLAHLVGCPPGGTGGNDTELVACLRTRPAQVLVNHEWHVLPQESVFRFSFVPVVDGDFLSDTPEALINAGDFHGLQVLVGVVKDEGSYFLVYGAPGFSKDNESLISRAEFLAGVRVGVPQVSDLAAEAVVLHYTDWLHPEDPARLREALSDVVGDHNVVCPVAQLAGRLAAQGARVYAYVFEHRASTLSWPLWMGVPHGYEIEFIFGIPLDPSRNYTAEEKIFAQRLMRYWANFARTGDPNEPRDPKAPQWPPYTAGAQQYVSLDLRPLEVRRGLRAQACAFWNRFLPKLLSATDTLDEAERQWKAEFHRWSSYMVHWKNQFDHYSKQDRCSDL

Nc1ccc2c(S(=O)(=O)O)cccc2c1S(=O)(=O)O
inactive: all assays above

CCCCCO
inactive: all assays above

CCCCOC(=O)[C@@H](C)Oc1ccc(Oc2ccc(C(F)(F)F)cn2)cc1
inactive: all assays above

CCO[Si](OCC)(OCC)OCC
inactive: all assays above

c1ccc(-c2nn[nH]n2)cc1
inactive: all assays above

NC(=O)NS(=O)(=O)c1ccc(Cl)cc1
inactive: all assays above

OCC(F)(F)F
inactive: all assays above

Cc1cncc(C)c1
inactive: all assays above

Cc1ccc(C(C)c2ccc(C)c(C)c2)cc1C
inactive: all assays above

CCCCCOc1ccccc1/C(=C\SC)n1ccnc1
inactive: all assays above

CCCCCCOC(=O)CCCCC(=O)OCCCCCC
inactive: all assays above

COc1cc(C)ccc1C(C)C
inactive: all assays above

CCCc1ccc(OC)cc1
inactive: all assays above

CC(C)=CCOc1ccc(/C=C/C(=O)c2ccc(OCC=C(C)C)cc2OCC(=O)O)cc1
inactive: all assays above

CCc1ccc(C)nc1
inactive: all assays above

CCCCCCCCCCCl
inactive: all assays above

O=C(c1ccccc1)C1CCC1
inactive: all assays above

CC(C)(C)C1CCCCC1=O (configuration not stated)
inactive: all assays above

FC(F)(F)C(Cl)(Cl)Cl
inactive: all assays above

CCOc1ccc(NC(=O)OC(C)C)cc1OCC
inactive: all assays above

CCC(C)SSC(C)CC (configuration not stated)
inactive: all assays above

CC(C)(C)NCCNC(C)(C)C
inactive: all assays above

CC1=NN(c2cccc(S(=O)(=O)O)c2)C(=O)C1
inactive: all assays above

Cc1ccc(O)c([N+](=O)[O-])c1
inactive: all assays above

CC1CC(=O)CC(C)(C)C1 (configuration not stated)
inactive: all assays above

CC1=NS(=O)(=O)c2cc(Cl)ccc2N1
inactive: all assays above

CC(C)(C)c1cc(CO)cc(C(C)(C)C)c1O
inactive: all assays above

CCC(C=O)CC
inactive: all assays above

O=C(O)c1cccc(-c2noc(-c3ccccc3F)n2)c1
inactive: all assays above

CCOC(=O)c1ccc(O)c(O)c1
inactive: all assays above

NNC(=O)CCCCC(=O)NN
inactive: all assays above

CCCC(c1cc(C(C)(C)C)c(O)cc1C)c1cc(C(C)(C)C)c(O)cc1C
inactive: all assays above

CCCOC(=O)c1ccc(N)cc1
inactive: all assays above

CC1=NN(c2ccc(S(=O)(=O)O)cc2)C(=O)C1N=Nc1ccccc1 (configuration not stated)
inactive: all assays above

CCCCCCOC(=O)c1ccccc1
inactive: all assays above

CC(=O)c1c(C)cc(C(C)(C)C)cc1C
inactive: all assays above

C=C(C)C(=O)OCCC(F)(F)C(F)(F)C(F)(F)C(F)(F)C(F)(F)C(F)(F)F
inactive: all assays above

COc1cc(NS(=O)(=O)c2ccc(N)cc2)nc(C)n1
inactive: all assays above

CC1c2ccccc2CN1NC(=O)c1ccc(Cl)c(S(N)(=O)=O)c1 (configuration not stated)
inactive: all assays above

CCC(=O)OC/C=C(\C)CCC=C(C)C
inactive: all assays above

O=C(O)CCN(C1(C(=O)NO)CCCC1)S(=O)(=O)c1ccc(Oc2ccc(F)cc2)cc1
inactive: all assays above

Cc1nc(-c2ccccn2)ncc1C(=O)Nn1cc(C)c2cc(F)ccc21
inactive: all assays above

CCCCCCCCSCc1cc(C)c(O)c(CSCCCCCCCC)c1
inactive: all assays above
